The panel holds about 79,000 compounds, 15% with a hit somewhere; the sample as a whole holds those more often. Active and inactive are the calls of the source. Cut-off read from the data, not from the text of the source: active = growth inhibition above about 70%; inactive = the rest.
Tests used:
[1] = NCI Yeast Anticancer Drug Screen. Data for the rad50 strain (AID 155);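 note: 0% = growth of vehicle-only cultures of the same strain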; conditions: S. cerevisiae rad50 strain growth inhibition; at 50.0 µM; stronger effect = higher value
Method in brief: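 Relative growth inhibition (compound vs vehicle) was measured in yeast with a defined repair-gene alteration.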

[2] = NCI Yeast Anticancer Drug Screen. Data for the mec2-1 strain (AID 157); conditions: S. cerevisiae mec2-1 strain, at 50.0 µM, stronger effect = higher value
Method in brief: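 Yeast mec2-1 mutant treated with compound. Readout: growth inhibition vs vehicle controls.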

[3] = NCI Yeast Anticancer Drug Screen. Data for the sgs1 mgt1 strain (AID 161);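 note: 0% = growth of cultures given vehicle only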; conditions: S. cerevisiae sgs1 mgt1 strain, at 50.0 µM, stronger effect = higher value
Method in brief: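 Test agents were incubated with a DNA-repair-mutant yeast strain. Growth was then read and compared against vehicle-treated controls.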

[4] = NCI Yeast Anticancer Drug Screen. Data for the cln2 rad14 strain (AID 165);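 note: 0% = growth equal to vehicle treated cultures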; conditions: S. cerevisiae cln2 rad14 strain, at 50.0 µM, stronger effect = higher value
Method in brief: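 cln2 rad14 yeast strain; compound exposure; growth inhibition read vs vehicle controls.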

[5] = NCI Yeast Anticancer Drug Screen. Data for the bub3 strain (AID 167); conditions: S. cerevisiae bub3 mutant strain, at 50.0 µM, stronger effect = higher value
Method in brief: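 Screening used yeast with an engineered genetic alteration affecting cell cycle control. Compound-exposed cultures were compared with vehicle cultures, and reduced growth was taken as inhibition.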

[6] = NCI Yeast Anticancer Drug Screen. Data for the mlh1 rad18 strain (AID 175); conditions: S. cerevisiae mlh1 rad18 strain growth inhibition; at 50.0 µM; stronger effect = higher value
Method in brief: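 Yeast w/ defined DNA-repair lesions; compound exposure; growth vs vehicle controls → % inhibition.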

Structure (SMILES) | growth inhibition [1] | growth inhibition [2] | growth inhibition [3] | growth inhibition [4] | growth inhibition [5] | growth inhibition [6]
O=c1/c(=C/c2ccc3c(c2)OCO3)sc2nnc(-c3ccco3)n12 | 1.85% (inactive) | -30.1% (inactive) | 17.9% (inactive) | 20.6% (inactive) | -19.9% (inactive) | -3.35% (inactive)
CSC1=NC=C(C#N)C2=NC(c3ccccc3)NN12 (centres undefined) | -0.3% (inactive) | -5.55% (inactive) | -6.6% (inactive) | -14.2% (inactive) | 2.8% (inactive) | 7% (inactive)
O=C(CCCC(=O)N/N=C/c1ccc(I)cc1)N/N=C\c1ccc(I)cc1 | 29.9% (inactive) | 9% (inactive) | 25.2% (inactive) | 25.1% (inactive) | -1.05% (inactive) | 17.7% (inactive)
O=c1c(Br)nn(C(c2ccccc2)c2ccccc2)c(=O)n1C(c1ccccc1)c1ccccc1 | 23.1% (inactive) | 2.25% (inactive) | 10.1% (inactive) | 15.8% (inactive) | 3.6% (inactive) | 13.1% (inactive)
COC(=O)c1cncc(C(=O)OC)c1 | -3.9% (inactive) | -12% (inactive) | 2.75% (inactive) | -2.35% (inactive) | 1.95% (inactive) | 12.8% (inactive)
C=C(C)C(=O)NC(N)=NC#N | -44% (inactive) | -9.25% (inactive) | -5.4% (inactive) | -13.8% (inactive) | -1.55% (inactive) | 6.15% (inactive)
CC(C)(C)C1CCC2c3c([nH]c4ccccc34)C3C(=O)N(c4ccc(C#N)cc4)C(=O)C3C2C1 (centres undefined) | 53.3% (inactive) | 50.2% (inactive) | 54.9% (inactive) | 16.9% (inactive) | 38.6% (inactive) | 38.8% (inactive)
CS/C(=N/N=C/c1ccc2ccccc2n1)SS/C(=N/N=C\c1ccc2ccccc2n1)SC | -8.05% (inactive) | 13.8% (inactive) | -12.4% (inactive) | -19.9% (inactive) | -0.3% (inactive) | -39.9% (inactive)
Cn1c(=O)nc(N)n(NC(=O)CCl)c1=O | 30.6% (inactive) | 10.3% (inactive) | 23.6% (inactive) | 9.9% (inactive) | -6.6% (inactive) | 15.4% (inactive)
N#C/C(=N\NC(=O)c1ccncc1)c1ccc(Cl)cc1 | -3% (inactive) | 3.6% (inactive) | 3.75% (inactive) | -30.2% (inactive) | -9.75% (inactive) | 4.65% (inactive)
N#C/C(=C\NC(N)=S)c1nc2ccccc2s1 | -18.1% (inactive) | 7.15% (inactive) | -15.8% (inactive) | 24.8% (inactive) | -4.25% (inactive) | -11.7% (inactive)
CCCCCCCCCCCCCCCCCC(=O)OCC1CO1 (centres undefined) | 23.2% (inactive) | 10.3% (inactive) | 21.6% (inactive) | 13.2% (inactive) | 18.9% (inactive) | 21.1% (inactive)
O=C(O)C(Cc1c[nH]c2ccccc12)Nc1ccc([N+](=O)[O-])cc1[N+](=O)[O-] (centres undefined) | -27.7% (inactive) | -3.95% (inactive) | 13.8% (inactive) | -10.7% (inactive) | 3.6% (inactive) | 7.55% (inactive)
CC1CCCC(C)N1 (centres undefined) | 2.5% (inactive) | -9.05% (inactive) | -1.75% (inactive) | -1.95% (inactive) | 1.5% (inactive) | 10.8% (inactive)
CCCNC(=S)NN1C2CSC1CS2 | 3.15% (inactive) | 14.9% (inactive) | -1.35% (inactive) | -33.2% (inactive) | -23.9% (inactive) | -0.4% (inactive)
CCCCON1C[C@@H](O)C(O)[C@@H](O)C1 (some centres undefined) | -25.9% (inactive) | 8.9% (inactive) | -37.9% (inactive) | -13.2% (inactive) | 13.6% (inactive) | -4.35% (inactive)
CCc1c(C)c(C#N)c(=S)n(C2OC(CO)C(O)C(O)C2O)c1C (centres undefined) | -61.8% (inactive) | 3.95% (inactive) | -19.7% (inactive) | 9.4% (inactive) | 8.35% (inactive) | -4% (inactive)

Structure (SMILES) | growth inhibition [1] | growth inhibition [2] | growth inhibition [3] | growth inhibition [4] | growth inhibition [5] | growth inhibition [6]
N#CC(C#N)=CN1CCCC1 | -19.6% (inactive) | 9.4% (inactive) | -6.45% (inactive) | -12.3% (inactive) | -5.95% (inactive) | -1.7% (inactive)
O=C(O)CCSSCCC(=O)O | 7.25% (inactive) | 6.5% (inactive) | 10.8% (inactive) | -1.65% (inactive) | -4.1% (inactive) | 10.8% (inactive)
COc1c(C)c2c(c(Br)c1N)COCO2 | 3.75% (inactive) | 16.9% (inactive) | -10.7% (inactive) | 8.95% (inactive) | -7.05% (inactive) | -21.6% (inactive)
OC12CC/C(=N/OCc3ccccc3)CC1c1ccccc12 (centres undefined) | 11.2% (inactive) | -22.9% (inactive) | -29.8% (inactive) | -16% (inactive) | -36.1% (inactive) | 0.45% (inactive)
COc1cc(C2=N/C(=C\c3cc(Br)cc(Br)c3O)C(=O)O2)cc(OC)c1OC | 83.2% (active) | 94.5% (active) | 88.2% (active) | 98.7% (active) | 98.5% (active) | 92.3% (active)
Nc1ncc([N+](=O)[O-])c(N)n1 | 2.75% (inactive) | 5.45% (inactive) | 7.75% (inactive) | 0.7% (inactive) | -13.8% (inactive) | 15.9% (inactive)
COC(=O)c1ccc(C(=O)OC)c(O)c1O | 11.3% (inactive) | 27.9% (inactive) | 8.85% (inactive) | -2.85% (inactive) | 12.8% (inactive) | 16.4% (inactive)
Cc1ccc(S(=O)(=O)Nc2nc3ccccc3c(=O)n2C2CCCCC2)cc1 | 27.2% (inactive) | 11.3% (inactive) | -43.2% (inactive) | 2.1% (inactive) | -19.5% (inactive) | -3.5% (inactive)
COc1cc2c(cc1O)C1Cc3cc(O)c(OC)cc3C(C2)N1C (centres undefined) | -29.8% (inactive) | -12.7% (inactive) | -30.2% (inactive) | 3.1% (inactive) | -25.6% (inactive) | -22.1% (inactive)
CCOc1c(N=Nc2ccccc2[N+](=O)[O-])c(C)nn1C(N)=S | -6.5% (inactive) | -5.95% (inactive) | 24.5% (inactive) | -26.8% (inactive) | -20.9% (inactive) | 17.4% (inactive)
CCSc1nc2ccc(CN3C(=O)c4ccccc4C3=O)cc2s1 | 1.3% (inactive) | -3.5% (inactive) | -4.6% (inactive) | 1.5% (inactive) | 15.8% (inactive) | -2.3% (inactive)
O=S(=O)(c1ccccc1)c1cccc2c[n+]3ccccc3cc12 | 34.6% (inactive) | 9.35% (inactive) | 39.2% (inactive) | 24.6% (inactive) | 22.5% (inactive) | 24.9% (inactive)
CC1=C(Br)C(=O)C(c2c(C)cc(C)cc2C)=C(Br)C1=O | 97.5% (active) | 98% (active) | 98.2% (active) | 92.8% (active) | 97.5% (active) | 98.5% (active)
CC(=O)N(C)c1ccc(N)cc1 | 33.5% (inactive) | 25.2% (inactive) | 24.9% (inactive) | -2.35% (inactive) | 31.8% (inactive) | 36.5% (inactive)
CC(=O)c1ccncc1 | -38.2% (inactive) | -0.7% (inactive) | 6.65% (inactive) | -27.4% (inactive) | -1.6% (inactive) | 20.6% (inactive)
Cc1ccc(S(=O)(=O)N/N=C/C(C)(C)C)cc1 | 17.4% (inactive) | -3.25% (inactive) | 8.95% (inactive) | -19% (inactive) | -6.75% (inactive) | 16.6% (inactive)
C[N+]1(C)CCC(c2ccccc2)(c2ccccc2)C(O)C1 (centres undefined) | -8.85% (inactive) | 40.7% (inactive) | 0% (inactive) | -0.2% (inactive) | -8.5% (inactive) | 1.5% (inactive)
